# MBD2 inh: inhibitors of MBD2 binding to methylated DNA, primary screen, biochemical, TR-FRET, DNA-binding domain, human; AID 686964, 2013; inhibition, % at 4.4 µM; hit rate 0.31% among 370,000; Methyl-CpG-binding domain protein 2 (Homo sapiens), Q9UBB5; MBD2 binding to methylated oligonucleotide; in the data active = inhibition above about 13%
# Target sequence (Q9UBB5 whole entry, looked up, the tested form may be a part): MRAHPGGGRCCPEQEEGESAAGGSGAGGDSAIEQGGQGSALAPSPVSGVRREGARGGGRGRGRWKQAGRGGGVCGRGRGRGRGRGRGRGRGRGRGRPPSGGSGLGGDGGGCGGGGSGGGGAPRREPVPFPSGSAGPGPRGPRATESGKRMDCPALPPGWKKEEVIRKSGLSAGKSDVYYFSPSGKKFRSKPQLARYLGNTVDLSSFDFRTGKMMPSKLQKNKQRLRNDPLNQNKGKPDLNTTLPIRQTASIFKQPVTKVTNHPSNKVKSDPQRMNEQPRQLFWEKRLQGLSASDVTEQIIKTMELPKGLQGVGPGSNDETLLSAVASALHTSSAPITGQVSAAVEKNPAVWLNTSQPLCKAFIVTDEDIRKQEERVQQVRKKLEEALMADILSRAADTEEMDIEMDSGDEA
# LEDGF integ inh: blockers of LEDGF/p75-dependent integrase strand transfer – biochemical, TR-FRET, high throughput, primary screen; HIV-1 integrase (with human LEDGF/p75); hit rate 0.64% among 370,000; inhibition, % at 3.7 µM; TR-FRET IN-LEDGF/p75 DNA integration, Eu/Cy5;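 active = inhibition above the screen-wide mean plus 3 SD, cut at about 13% in these data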;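 also: signal is the Cy5 over europium emission ratio at 671 and 618 nm; 0% = plate median of compound wells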
# Casp6 inh: human caspase-6 inhibitors, primary screen, biochemical, VEID-R110 fluorescence, single point, set 2. hit rate 0.53% among 350,000. P55212. purified caspase-6, Z-VEID-R110 cleavage fluorescence. inhibition, % at 12.5 µM;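 active = mean inhibition across replicates at least about 35%, with every replicate also reaching that limit, limit read from the data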;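 also: 0% = median of neutral control wells and 100% = no fluorescence left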
# UHRF1 binding: UHRF1 methylated DNA binding inhibitors, primary screen, counter-screen for MBD2 inhibitor project, biochemical, TR-FRET, human UHRF1, single concentration; E3 ubiquitin-protein ligase UHRF1 (Homo sapiens), Q96T88; UHRF1 binding to methylated oligo; inhibition, % at 4.4 µM; hit rate 0.75% among 370,000; in the data active = inhibition above about 21%;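 also: UHRF1 SRA domain binding a hemimethylated CpG hairpin DNA probe; 0% = median of test compound wells and 100% = reference inhibitor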
# Starred values were filed as active, the others as inactive; / = not tested or not shown. The list is not random: actives were taken first. Their share in the collection is about 1.4%.
SMILES,MBD2 inh,LEDGF integ inh,Casp6 inh,UHRF1 binding
O=S(=O)(c1cccc2cccnc12)N1CCN(c2ccc(F)cc2)CC1,-0.5,-2.4,41.6*,-1.2
Cc1cccc(Nc2ncnc3onc(-c4cccc(Cl)c4)c23)c1C,-1.0,1.3,-3.2,24.2*
CN(CC(=O)Nc1cccc(F)c1)C(=O)c1cccc(-n2cccc2)c1,6.5,2.1,10.8,18.9
CCCc1nc2ccc(C)cn2c1Cc1ccccc1OC,10.3,-0.6,-0.2,21.9*
CC(C)NC(=O)Nc1ccc2c(c1)C(=O)N([C@H](C)CO)C[C@@H](C)[C@H](CN(C)CC1CCCCC1)OCCCC[C@@H](C)O2,/,/,6.3,/
Cc1ccc(S(=O)(=O)Nc2ccc3c(c2)C(=O)N([C@@H](C)CO)C[C@H](C)[C@@H](CN(C)C(=O)Nc2ccccc2)O3)cc1,/,/,-0.6,/
COCCNC(=O)/C(C#N)=C/c1ccc(-c2ccc(S(=O)(=O)N3CCOCC3)cc2)o1,-5.3,0.5,2.7,69.1*
N=c1c(C(=O)NCc2ccco2)cc2c(=O)n3ccccc3nc2n1C1CCCC1,-2.1,4.8,99.2*,-6.5
CCCN(C)C[C@@H]1Oc2ncc(Br)cc2C(=O)N([C@H](C)CO)C[C@@H]1C,/,/,24.9,/
O=C(NCC(c1cccs1)N1CCOCC1)c1ccc([N+](=O)[O-])cc1 (configuration not stated),0.8,-0.7,/,24.9*
C[C@H]1CN([C@@H](C)CO)C(=O)c2cc(NS(=O)(=O)c3ccc(Cl)cc3)ccc2O[C@@H]1CN(C)S(=O)(=O)c1ccc(F)cc1,/,/,1.4,/
Cc1ccc(S(=O)(=O)N(C)C[C@@H]2Oc3ccc(NC(=O)CCN4CCOCC4)cc3CC(=O)N([C@H](C)CO)C[C@H]2C)cc1,/,/,-0.7,/
CC(C)NC(=O)N(C)C[C@@H]1Oc2ncc(-c3ccccc3F)cc2C(=O)N([C@@H](C)CO)C[C@H]1C,/,/,0.9,/
COc1ccc(S(=O)(=O)N2C[C@H](O)COC[C@H]3O[C@@H](CC(=O)NCCCN4CCOCC4)CC[C@@H]32)cc1,/,/,-4.5,/
C[C@@H]1CCCCO[C@H](CN(C)C(=O)Nc2ccccc2)[C@H](C)CN([C@@H](C)CO)C(=O)c2cc(NS(=O)(=O)c3cccs3)ccc2O1,/,/,-1.2,/
O=c1c(OC2OC(CO)C(O)C(O)C2O)c(-c2ccc(O)c(O)c2)oc2cc(O)cc(O)c12 (configuration not stated),-4.5,70.1*,16.0,-4.0
COCC(=O)N1C[C@H]2[C@@H](c3ccccc31)[C@@H](CO)N2C(=O)C1CC1,/,/,-0.9,/
O=C(C1CCOCC1)N1C[C@H]2[C@@H](c3ccccc31)[C@H](CO)N2C(=O)Nc1cccc(F)c1,/,/,-2.0,/
COCC(=O)Nc1ccc2c(c1)[C@H]1C[C@H](CC(=O)NCc3ccncc3)O[C@H](CO)[C@H]1O2,/,/,-3.1,/
O=C(CN1CCN(c2ccccc2F)CC1)c1ccc(O)c(O)c1,-3.9,63.9*,/,5.7
O=C(O)c1cccc(N2C(=O)C3CC=C(Cl)CC3C2=O)c1 (configuration not stated),-4.9,-1.4,66.6*,1.2
c1ccc(CCNc2nc(-c3cccnc3)cs2)cc1,-4.5,-0.6,-2.3,49.2*
O=C(Nc1cccc2nsnc12)c1cccnc1,0.8,-3.9,3.3,55.1*
COc1ccc(Br)cc1C1CC(=O)N2CN(C)CSC2=C1C#N (configuration not stated),-3.5,2.8,35.4*,-6.2
O=S1(=O)C=CCN1Cc1cn(Cc2ccc(F)cc2)nn1,-3.3,6.2,/,47.5*
SMILES,MBD2 inh,LEDGF integ inh,Casp6 inh,UHRF1 binding
CC[n+]1c(/C=C/C=C/N(C(C)=O)c2ccccc2)sc2ccccc21,-8.4,16.8*,/,-19.9
O=C(CCN1C(=O)C2C3C=CC(C3)C2C1=O)NCc1cccnc1 (configuration not stated),7.2,0.0,/,22.0*
C=CCOc1c(OC)cc(/C=N/Nc2cccc(C(=O)O)c2)c(Br)c1Br,3.1,3.0,42.6*,9.0
Cc1cccc(OCC(=O)N(Cc2nnc(-c3ccccc3Cl)o2)C2CC2)c1,-2.2,-7.6,0.7,68.5*
[N-]=[N+]=Nc1ccccc1C[C@@]1(C(=O)NCCN2CCOCC2)N=C(c2ccc(OCCCO)cc2)O[C@@H]1c1ccccc1,/,/,-1.0,/
CCCN(CCC)CCNC(=O)c1cc2c(-c3ccc(Cl)cc3)nn(C)c2s1,11.5,-1.9,-12.4,-7.3
Nc1ccccc1SCC1CSc2nc3ccccc3c(=O)n21 (configuration not stated),-6.0,-1.3,0.6,-1.2
CCN1C[C@@H]2[C@@H]3C(=O)N(Cc4ccccc4)C(=O)[C@@H]3[C@](CC)(C(=O)OC)N2C1=NCc1ccccc1,10.1,0.1,1.6,3.6
C[C@H]1CN([C@@H](C)CO)C(=O)c2cccc(NS(=O)(=O)c3cccs3)c2O[C@@H]1CN(C)Cc1ccc(C(=O)Nc2ccccc2N)cc1,/,/,-3.6,/
COc1cc(OC)c(C2CC(=O)N3CN(C)CSC3=C2C#N)cc1OC (configuration not stated),0.8,2.1,3.0,-2.2
O=C(O)c1ccc([N+](=O)[O-])c(CS(=O)(=O)c2ccc(Cl)cc2)c1,0.7,-4.1,-2.1,2.5
Cc1ccccc1CN(C)C(=O)COC(=O)CSc1ccc([N+](=O)[O-])cc1,-3.4,-0.9,71.0*,1.3
O=C(NN1C(=O)/C(=C/C=C/c2ccccc2)SC1=S)c1ccncc1,-4.7,0.6,16.6,-11.6
CC(CO)NS(=O)(=O)c1cc(Cl)ccc1F (configuration not stated),12.3,-4.1,0.2,25.5*
Cn1cnc(S(=O)(=O)N2C[C@H](O)COC[C@@H]3O[C@@H](CC(=O)NCc4ccc(F)cc4)CC[C@H]32)c1,/,/,-5.6,/
COc1ccccc1NC(=S)N1CCC(c2nc3cc(C)c(C)cc3[nH]2)CC1,3.7,-6.2,-0.9,4.2
CNc1cncc(-c2cccc(C(=O)NCCN(C)C)c2)n1,-5.0,-0.4,-3.4,-2.8
O=C(O)c1ccc(NC(=O)c2ccc(COc3ccccc3)o2)cc1,0.8,-0.2,2.1,25.8*
CC[C@@]1(C(=O)OC)N[C@H](CN(C)C(=O)Nc2ccc(C(F)(F)F)cc2)[C@@H]2C(=O)N(C)C(=O)[C@@H]21,5.6,-4.2,4.2,21.7*
COc1ccc(S(=O)(=O)Nc2ccc3c(c2)C(=O)N([C@H](C)CO)C[C@@H](C)[C@@H](CN(C)C(=O)NC2CCCCC2)OCCCC[C@@H](C)O3)cc1,/,/,1.0,/
CCCNC(=O)C1CCN(S(=O)(=O)c2ccc3nc4c(c(C(=O)O)c3c2)CCCCC4)CC1,-4.2,2.8,1.8,-1.4
CCOc1ccccc1NC(=O)CN(c1cc(C)cc(C)c1)S(=O)(=O)c1c(C)noc1C,-0.1,-2.1,1.2,27.1*
COc1ccc(CNC(=O)C2CCN(S(=O)(=O)c3ccc4nc5c(c(C(=O)O)c4c3)CC(C)CC5)CC2)cc1 (configuration not stated),1.4,3.0,35.7*,1.8

# Screening data: PubChem, several laboratories
